# From paper PMC7862700, “An all-to-all approach to the identification of sequence-specific readers for epigenetic DNA modifications on cytosine”
# Legend:
# Assay in all cases: DAPPL (digital affinity profiling via proximity ligation, sequencing); 10 mM Tris-HCl pH 7.5, 50 mM NaCl, 1 mM DTT, 4% glycerol, room temperature, 30 min; GST-TFs on glutathione beads, 16-mer random dsDNA library, 0.1% formaldehyde crosslink after washing; high values mean tight binding
# FLI1 = target: T1, FLI1 (Homo sapiens, UniProt Q01543 1-452); details: protein: recombinant; tags: N-terminal GST; dsDNA, one strand shown
# T1 sequence: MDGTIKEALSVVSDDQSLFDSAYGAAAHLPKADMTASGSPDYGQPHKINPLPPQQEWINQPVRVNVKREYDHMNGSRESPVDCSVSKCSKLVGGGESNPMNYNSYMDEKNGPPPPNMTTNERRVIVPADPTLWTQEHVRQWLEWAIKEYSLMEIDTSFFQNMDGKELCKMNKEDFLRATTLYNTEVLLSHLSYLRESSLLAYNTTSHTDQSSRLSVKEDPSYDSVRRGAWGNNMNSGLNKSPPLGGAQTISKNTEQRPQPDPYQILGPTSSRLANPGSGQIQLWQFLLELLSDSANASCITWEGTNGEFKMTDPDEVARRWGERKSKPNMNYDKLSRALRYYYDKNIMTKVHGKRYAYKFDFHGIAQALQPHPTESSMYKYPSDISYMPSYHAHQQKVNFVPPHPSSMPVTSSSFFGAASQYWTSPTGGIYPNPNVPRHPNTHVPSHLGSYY
# Procedure, shortened: (§1)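 Human transcription factors were made in yeast as GST fusions, captured on glutathione beads and barcoded with DNA. With a tag-only sample included, the pool was incubated with 200 nmole of a random double-stranded 16-mer DNA library in Tris/NaCl/DTT/glycerol buffer at room temperature for 30 min, then crosslinked with 0.1% formaldehyde after washing, ligated by proximity, amplified and sequenced. For binding signal, each hexamer's read frequency for a factor is divided by its frequency for the tag-only sample.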
# ELF1 = ELF1 (Homo sapiens, UniProt P32519 1-619); details: protein: recombinant; tags: N-terminal GST; dsDNA, one strand shown
# ELF1, sequence (P32519 whole entry): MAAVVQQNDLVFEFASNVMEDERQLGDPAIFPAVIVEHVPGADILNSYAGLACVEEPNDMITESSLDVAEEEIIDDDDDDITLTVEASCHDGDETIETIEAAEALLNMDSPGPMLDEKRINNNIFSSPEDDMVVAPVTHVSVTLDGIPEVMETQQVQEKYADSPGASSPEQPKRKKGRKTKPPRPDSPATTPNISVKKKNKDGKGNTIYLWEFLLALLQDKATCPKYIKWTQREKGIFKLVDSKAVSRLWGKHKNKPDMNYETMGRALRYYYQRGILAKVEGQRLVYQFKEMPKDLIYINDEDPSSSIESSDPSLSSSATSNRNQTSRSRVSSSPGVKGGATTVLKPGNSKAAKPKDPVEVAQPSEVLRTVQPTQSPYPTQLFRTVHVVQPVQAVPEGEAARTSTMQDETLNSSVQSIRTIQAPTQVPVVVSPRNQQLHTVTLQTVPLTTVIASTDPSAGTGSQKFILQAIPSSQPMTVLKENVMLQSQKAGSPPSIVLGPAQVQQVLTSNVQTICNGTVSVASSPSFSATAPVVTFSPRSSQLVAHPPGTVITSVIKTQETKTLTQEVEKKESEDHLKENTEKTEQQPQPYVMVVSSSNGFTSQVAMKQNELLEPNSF
# Procedure, shortened: as §1
# SPIB = SPIB (Homo sapiens, UniProt Q01892 1-262); details: protein: recombinant; tags: N-terminal GST; dsDNA, one strand shown
# SPIB, sequence (Q01892 whole entry): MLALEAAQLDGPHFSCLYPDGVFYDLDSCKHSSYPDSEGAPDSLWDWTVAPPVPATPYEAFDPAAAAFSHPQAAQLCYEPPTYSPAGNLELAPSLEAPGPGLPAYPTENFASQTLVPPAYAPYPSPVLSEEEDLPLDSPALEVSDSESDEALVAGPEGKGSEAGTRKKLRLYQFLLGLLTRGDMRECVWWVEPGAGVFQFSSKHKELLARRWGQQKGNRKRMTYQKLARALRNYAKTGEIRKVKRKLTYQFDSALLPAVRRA
# Procedure, shortened: as §1
# ELK3 = target: T2, ELK3 (Homo sapiens, UniProt P41970 1-407); details: protein: recombinant; tags: N-terminal GST; dsDNA, one strand shown
# T2 sequence: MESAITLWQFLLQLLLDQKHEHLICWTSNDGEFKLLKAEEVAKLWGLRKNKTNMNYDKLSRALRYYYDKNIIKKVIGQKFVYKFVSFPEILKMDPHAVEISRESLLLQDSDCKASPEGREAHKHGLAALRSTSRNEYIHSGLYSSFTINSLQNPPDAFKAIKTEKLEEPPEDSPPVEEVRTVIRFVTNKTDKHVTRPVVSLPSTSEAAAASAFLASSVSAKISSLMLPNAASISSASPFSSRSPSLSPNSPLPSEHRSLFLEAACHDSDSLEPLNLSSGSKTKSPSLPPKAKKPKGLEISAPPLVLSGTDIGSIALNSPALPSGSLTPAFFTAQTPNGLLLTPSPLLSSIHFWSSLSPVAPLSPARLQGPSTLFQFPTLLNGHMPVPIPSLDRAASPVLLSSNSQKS
# Procedure, shortened: as §1
# HSF1 = HSF1 (Homo sapiens, UniProt Q00613 1-529); details: protein: recombinant; tags: N-terminal GST; chain copies: 3; dsDNA, one strand shown
# HSF1, sequence (Q00613 whole entry): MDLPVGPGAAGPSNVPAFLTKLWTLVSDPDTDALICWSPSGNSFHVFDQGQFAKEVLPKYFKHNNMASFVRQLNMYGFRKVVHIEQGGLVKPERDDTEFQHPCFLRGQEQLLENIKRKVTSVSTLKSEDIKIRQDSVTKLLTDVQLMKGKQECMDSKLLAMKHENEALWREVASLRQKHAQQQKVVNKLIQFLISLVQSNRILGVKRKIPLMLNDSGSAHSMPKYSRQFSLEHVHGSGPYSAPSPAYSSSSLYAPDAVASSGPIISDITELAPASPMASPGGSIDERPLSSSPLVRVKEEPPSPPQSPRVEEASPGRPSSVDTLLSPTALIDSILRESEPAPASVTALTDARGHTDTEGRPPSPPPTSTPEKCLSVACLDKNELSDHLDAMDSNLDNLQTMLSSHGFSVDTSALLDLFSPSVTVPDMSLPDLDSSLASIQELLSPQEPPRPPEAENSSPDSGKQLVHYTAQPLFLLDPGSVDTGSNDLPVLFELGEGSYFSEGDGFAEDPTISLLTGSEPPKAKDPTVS
# Procedure, shortened: as §1
# ETV1 = ETV1 (Homo sapiens, UniProt P50549 1-477); details: protein: recombinant; tags: N-terminal GST; dsDNA, one strand shown
# ETV1, sequence (P50549 whole entry): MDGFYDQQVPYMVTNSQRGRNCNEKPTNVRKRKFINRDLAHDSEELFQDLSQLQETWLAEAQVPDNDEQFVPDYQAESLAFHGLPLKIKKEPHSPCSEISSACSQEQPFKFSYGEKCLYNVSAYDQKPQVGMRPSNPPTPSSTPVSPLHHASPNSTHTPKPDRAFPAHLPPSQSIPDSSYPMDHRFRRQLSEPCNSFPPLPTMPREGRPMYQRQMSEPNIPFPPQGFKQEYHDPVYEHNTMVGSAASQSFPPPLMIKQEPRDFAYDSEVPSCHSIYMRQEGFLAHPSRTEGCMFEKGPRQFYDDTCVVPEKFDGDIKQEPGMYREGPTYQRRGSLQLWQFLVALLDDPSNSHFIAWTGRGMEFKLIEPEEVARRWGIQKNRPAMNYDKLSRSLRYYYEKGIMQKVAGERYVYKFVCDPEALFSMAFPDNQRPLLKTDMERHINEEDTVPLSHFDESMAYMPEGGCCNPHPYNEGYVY
# Procedure, shortened: as §1
# ERF = target: T3, ERF (Homo sapiens, UniProt P50548 1-548); details: protein: recombinant; tags: N-terminal GST; dsDNA, one strand shown
# T3 sequence: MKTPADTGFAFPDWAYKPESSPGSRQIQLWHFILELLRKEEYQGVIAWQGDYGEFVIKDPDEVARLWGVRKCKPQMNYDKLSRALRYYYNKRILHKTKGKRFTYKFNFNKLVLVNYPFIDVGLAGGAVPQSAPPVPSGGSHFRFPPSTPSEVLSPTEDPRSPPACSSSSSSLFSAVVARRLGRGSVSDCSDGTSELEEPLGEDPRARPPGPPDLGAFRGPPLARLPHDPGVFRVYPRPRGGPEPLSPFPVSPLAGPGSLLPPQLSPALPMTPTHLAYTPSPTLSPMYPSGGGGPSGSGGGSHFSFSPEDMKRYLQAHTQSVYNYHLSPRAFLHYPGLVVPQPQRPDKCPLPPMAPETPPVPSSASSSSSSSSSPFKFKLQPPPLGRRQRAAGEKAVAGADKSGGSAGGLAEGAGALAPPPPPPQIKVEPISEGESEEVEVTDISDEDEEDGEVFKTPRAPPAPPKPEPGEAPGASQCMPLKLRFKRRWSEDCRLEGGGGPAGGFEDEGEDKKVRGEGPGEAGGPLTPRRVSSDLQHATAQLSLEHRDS
# Procedure, shortened: as §1
# ETV3L = target: T4, ETV3L (Homo sapiens, UniProt Q6ZN32 1-361); details: protein: recombinant; tags: N-terminal GST; dsDNA, one strand shown
# T4 sequence: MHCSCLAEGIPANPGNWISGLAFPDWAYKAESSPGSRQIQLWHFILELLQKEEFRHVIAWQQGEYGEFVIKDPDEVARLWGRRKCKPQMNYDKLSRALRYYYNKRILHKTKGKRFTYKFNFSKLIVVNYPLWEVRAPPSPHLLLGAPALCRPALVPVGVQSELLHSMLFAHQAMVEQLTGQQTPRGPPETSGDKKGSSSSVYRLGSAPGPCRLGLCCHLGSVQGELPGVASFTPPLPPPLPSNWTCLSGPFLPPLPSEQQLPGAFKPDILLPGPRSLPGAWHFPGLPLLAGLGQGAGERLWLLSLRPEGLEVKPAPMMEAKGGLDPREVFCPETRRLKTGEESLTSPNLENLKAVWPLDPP
# Procedure, shortened: as §1
# ETV3 = target: T5, ETV3 (Homo sapiens, UniProt P41162-2 1-143); details: protein: recombinant; tags: N-terminal GST; dsDNA, one strand shown
# T5 sequence: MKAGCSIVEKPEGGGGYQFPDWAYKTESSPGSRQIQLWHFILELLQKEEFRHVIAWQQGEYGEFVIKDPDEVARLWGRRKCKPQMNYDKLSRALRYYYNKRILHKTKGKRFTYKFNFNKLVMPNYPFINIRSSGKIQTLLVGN
# Procedure, shortened: as §1
# ELK1 = target: T6, ELK1 (Homo sapiens, UniProt P19419 1-428); details: protein: recombinant; tags: N-terminal GST; dsDNA, one strand shown
# T6 sequence: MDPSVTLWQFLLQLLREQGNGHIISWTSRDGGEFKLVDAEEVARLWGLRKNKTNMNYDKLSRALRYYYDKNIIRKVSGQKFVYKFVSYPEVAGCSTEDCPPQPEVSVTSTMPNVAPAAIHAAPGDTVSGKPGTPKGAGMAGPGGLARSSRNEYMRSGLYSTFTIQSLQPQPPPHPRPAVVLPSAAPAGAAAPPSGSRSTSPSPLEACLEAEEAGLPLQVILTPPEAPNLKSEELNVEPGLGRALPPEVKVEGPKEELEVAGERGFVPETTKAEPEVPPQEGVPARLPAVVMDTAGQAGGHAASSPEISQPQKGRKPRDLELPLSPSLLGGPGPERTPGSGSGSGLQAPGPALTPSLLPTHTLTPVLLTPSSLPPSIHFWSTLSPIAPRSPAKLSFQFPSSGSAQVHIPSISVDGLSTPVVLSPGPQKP
# Procedure, shortened: as §1
# GABPA = target: T7, GABPA (Homo sapiens, UniProt Q06546 1-454); details: protein: recombinant; tags: N-terminal GST; dsDNA, one strand shown
# T7 sequence: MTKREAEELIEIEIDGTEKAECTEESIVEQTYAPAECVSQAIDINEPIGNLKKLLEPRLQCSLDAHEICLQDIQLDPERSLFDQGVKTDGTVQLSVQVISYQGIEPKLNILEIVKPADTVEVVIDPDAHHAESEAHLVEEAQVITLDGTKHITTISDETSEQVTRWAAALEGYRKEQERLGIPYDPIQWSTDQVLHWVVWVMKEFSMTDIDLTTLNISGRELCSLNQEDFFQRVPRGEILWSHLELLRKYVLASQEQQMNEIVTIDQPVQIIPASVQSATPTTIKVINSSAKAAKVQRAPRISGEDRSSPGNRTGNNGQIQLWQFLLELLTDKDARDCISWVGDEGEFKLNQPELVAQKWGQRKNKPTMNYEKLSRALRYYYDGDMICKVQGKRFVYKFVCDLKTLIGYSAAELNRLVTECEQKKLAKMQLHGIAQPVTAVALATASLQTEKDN
# Procedure, shortened: as §1
# EHF = target: T8, EHF (Homo sapiens, UniProt Q9NZC4 1-300); details: protein: recombinant; tags: N-terminal GST; dsDNA, one strand shown
# T8 sequence: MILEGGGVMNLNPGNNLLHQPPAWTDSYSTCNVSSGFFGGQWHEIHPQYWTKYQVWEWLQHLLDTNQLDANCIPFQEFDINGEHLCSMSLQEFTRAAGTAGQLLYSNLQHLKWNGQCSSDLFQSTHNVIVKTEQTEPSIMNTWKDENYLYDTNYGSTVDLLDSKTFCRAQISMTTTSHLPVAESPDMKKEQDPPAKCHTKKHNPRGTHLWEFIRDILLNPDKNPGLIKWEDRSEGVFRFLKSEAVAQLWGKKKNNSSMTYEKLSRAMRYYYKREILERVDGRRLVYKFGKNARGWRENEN
# Procedure, shortened: as §1
# ELF4 = ELF4 (Homo sapiens, UniProt Q99607 1-663); details: protein: recombinant; tags: N-terminal GST; dsDNA, one strand shown
# ELF4, sequence (Q99607 whole entry): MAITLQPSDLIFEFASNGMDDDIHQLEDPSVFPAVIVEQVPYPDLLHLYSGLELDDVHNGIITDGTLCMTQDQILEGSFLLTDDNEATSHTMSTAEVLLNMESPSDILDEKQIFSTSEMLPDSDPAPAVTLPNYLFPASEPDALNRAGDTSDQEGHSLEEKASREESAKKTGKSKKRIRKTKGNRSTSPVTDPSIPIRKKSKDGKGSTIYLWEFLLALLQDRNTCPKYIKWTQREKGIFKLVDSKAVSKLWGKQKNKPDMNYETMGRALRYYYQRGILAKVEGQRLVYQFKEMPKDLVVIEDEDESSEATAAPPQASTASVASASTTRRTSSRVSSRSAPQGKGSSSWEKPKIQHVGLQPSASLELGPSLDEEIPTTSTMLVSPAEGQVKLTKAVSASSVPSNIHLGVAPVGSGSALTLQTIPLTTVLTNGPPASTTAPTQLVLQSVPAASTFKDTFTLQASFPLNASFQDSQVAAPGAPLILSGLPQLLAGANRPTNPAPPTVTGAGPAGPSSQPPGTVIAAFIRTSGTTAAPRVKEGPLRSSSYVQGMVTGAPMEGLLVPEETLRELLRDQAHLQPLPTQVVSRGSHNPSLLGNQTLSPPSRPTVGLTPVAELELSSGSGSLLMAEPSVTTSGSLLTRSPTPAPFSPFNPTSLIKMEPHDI
# Procedure, shortened: as §1
# ELK4 = target: T9, ELK4 (Homo sapiens, UniProt P28324-2 1-405); details: protein: recombinant; tags: N-terminal GST; dsDNA, one strand shown
# T9 sequence: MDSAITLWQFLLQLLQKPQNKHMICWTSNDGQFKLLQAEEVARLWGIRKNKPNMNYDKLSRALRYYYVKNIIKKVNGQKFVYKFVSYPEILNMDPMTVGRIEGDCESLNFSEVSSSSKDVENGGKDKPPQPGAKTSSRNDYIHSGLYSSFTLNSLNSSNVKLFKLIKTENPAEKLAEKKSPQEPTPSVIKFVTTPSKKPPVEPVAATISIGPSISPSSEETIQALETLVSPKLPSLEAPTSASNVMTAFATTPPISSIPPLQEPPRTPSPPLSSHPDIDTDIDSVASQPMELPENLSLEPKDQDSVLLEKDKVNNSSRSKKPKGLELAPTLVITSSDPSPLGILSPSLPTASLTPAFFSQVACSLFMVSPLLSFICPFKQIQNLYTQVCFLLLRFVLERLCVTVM
# Procedure, shortened: as §1
# ETV2 = target: T10, ETV2 (Homo sapiens, UniProt O00321 1-342); details: protein: recombinant; tags: N-terminal GST; dsDNA, one strand shown
# T10 sequence: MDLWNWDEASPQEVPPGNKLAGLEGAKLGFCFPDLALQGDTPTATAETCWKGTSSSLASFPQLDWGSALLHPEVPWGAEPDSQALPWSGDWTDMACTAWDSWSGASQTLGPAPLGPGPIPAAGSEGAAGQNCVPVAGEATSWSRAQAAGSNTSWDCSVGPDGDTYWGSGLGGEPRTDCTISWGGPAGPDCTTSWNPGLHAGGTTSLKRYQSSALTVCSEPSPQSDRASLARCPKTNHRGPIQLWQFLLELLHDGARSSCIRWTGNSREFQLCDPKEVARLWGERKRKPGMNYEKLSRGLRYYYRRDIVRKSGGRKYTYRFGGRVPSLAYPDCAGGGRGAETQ
# Procedure, shortened: as §1
# ETV7 = target: T11, ETV7 (Homo sapiens, UniProt Q9Y603 1-341); details: protein: recombinant; tags: N-terminal GST; dsDNA, one strand shown
# T11 sequence: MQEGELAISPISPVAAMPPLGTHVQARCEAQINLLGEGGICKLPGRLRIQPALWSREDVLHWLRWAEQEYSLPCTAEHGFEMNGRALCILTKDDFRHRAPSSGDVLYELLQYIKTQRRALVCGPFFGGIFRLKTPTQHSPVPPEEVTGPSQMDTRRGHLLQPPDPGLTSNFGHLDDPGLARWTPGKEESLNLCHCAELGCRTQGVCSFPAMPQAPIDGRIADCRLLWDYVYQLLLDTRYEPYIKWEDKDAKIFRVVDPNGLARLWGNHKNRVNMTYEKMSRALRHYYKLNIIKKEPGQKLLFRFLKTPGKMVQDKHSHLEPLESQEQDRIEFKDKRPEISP
# Procedure, shortened: as §1
# ETV6 = ETV6 (Homo sapiens, UniProt P41212 1-452); details: protein: recombinant; tags: N-terminal GST; dsDNA, one strand shown
# ETV6, sequence (P41212 whole entry): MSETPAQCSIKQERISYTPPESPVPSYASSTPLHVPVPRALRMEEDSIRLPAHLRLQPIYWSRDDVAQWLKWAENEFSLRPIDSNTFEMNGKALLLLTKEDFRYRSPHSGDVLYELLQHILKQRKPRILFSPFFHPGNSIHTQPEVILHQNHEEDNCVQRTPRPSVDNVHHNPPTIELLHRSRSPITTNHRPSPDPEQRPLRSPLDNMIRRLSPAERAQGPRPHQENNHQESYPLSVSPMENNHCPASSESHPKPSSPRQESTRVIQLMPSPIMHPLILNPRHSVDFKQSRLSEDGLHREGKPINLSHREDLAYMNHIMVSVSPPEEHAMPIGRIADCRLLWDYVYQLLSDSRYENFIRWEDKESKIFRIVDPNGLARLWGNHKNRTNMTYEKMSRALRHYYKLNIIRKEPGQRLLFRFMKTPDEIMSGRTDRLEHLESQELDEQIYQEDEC
# Procedure, shortened: as §1
Sequence,binding signal (FLI1),binding signal (ELF1),binding signal (SPIB),binding signal (ELK3),binding signal (HSF1),binding signal (ETV1),binding signal (ERF),binding signal (ETV3L),binding signal (ETV3),binding signal (ELK1),binding signal (GABPA),binding signal (EHF),binding signal (ELF4),binding signal (ELK4),binding signal (ETV2),binding signal (ETV7),binding signal (ETV6)
CTCGGG,"1.06 fold enrichment (6-mer frequency, TF over GST control)","1.09 fold enrichment (6-mer frequency, TF over GST control)","1.03 fold enrichment (6-mer frequency, TF over GST control)","1.05 fold enrichment (6-mer frequency, TF over GST control)","1.04 fold enrichment (6-mer frequency, TF over GST control)","1.03 fold enrichment (6-mer frequency, TF over GST control)","1.02 fold enrichment (6-mer frequency, TF over GST control)","1.09 fold enrichment (6-mer frequency, TF over GST control)","1 fold enrichment (6-mer frequency, TF over GST control)",,,,,,,,
AGAACA,"1.06 fold enrichment (6-mer frequency, TF over GST control)","1.07 fold enrichment (6-mer frequency, TF over GST control)",,,"2.37 fold enrichment (6-mer frequency, TF over GST control)","1.02 fold enrichment (6-mer frequency, TF over GST control)","1.07 fold enrichment (6-mer frequency, TF over GST control)","1.01 fold enrichment (6-mer frequency, TF over GST control)","1.07 fold enrichment (6-mer frequency, TF over GST control)","1.06 fold enrichment (6-mer frequency, TF over GST control)","1.11 fold enrichment (6-mer frequency, TF over GST control)","1.02 fold enrichment (6-mer frequency, TF over GST control)","1.06 fold enrichment (6-mer frequency, TF over GST control)","1.02 fold enrichment (6-mer frequency, TF over GST control)","1.03 fold enrichment (6-mer frequency, TF over GST control)","1.07 fold enrichment (6-mer frequency, TF over GST control)","1.08 fold enrichment (6-mer frequency, TF over GST control)"
